Compounds with a hit are over-represented: about 3.2% of the library has one in this group of screens.
RE007 growth inh: less growth of the S. pombe RE007 Vpr strain. S. pombe RE007 Vpr strain, BacTiter-Glo ATP luminescence, 24 h. Potency, µM (highest dose often 92.2 µM), for inactives: at the highest dose activity change, negative = less growth, hits mostly inhibitors. 360,000 tested, 0.21% active; active = well fitted falling curve with a large enough effect; inconclusive = small, poorly fitted or top-dose-only effect; inactive = no such curve, though single readings can be large or run the other way; also: nearly all actives have a fitted effect of over 50% in size
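Fission yeast strain RE007, carrying one chromosomally integrated HIV-1 vpr copy, was seeded at OD 0.01 in PMG+AL medium with 23 nL pinned compound. After 24 h at 30 °C and 99% humidity, viability was read by BacTiter-Glo luminescence.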
AMA1-RON2 inh: AMA1-RON2 (P. falciparum) interaction inhibition | Potency, µM (highest dose often 58.2 µM), without a hit: top-dose activity change, negative = inhibition, usual class: inhibitors | AlphaScreen AMA1-biotinylated RON2 peptide binding | 360,000 tested, 0.2% active;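 also: 0% = vehicle wells and -100% = peptide control; nearly all actives have a fitted effect of over 45% in size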
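AMA1 (3D7) with his tag at 25 nM final met compounds first, then biotinylated RON2 peptide at 25 nM; detection used donor plus acceptor beads, 10 µg/mL apiece, read by AlphaScreen after 30 min at room temperature.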
TbPYK inhibitor: blocks Trypanosoma brucei pyruvate kinase; Potency, µM (titrated, usually from 76.8 µM), for the others: at the highest dose activity, negative = inhibition, actives largely listed as inhibitors; TbPYK enzyme, Kinase-Glo Plus ATP luminescence, 45 min; Q57TT1; AID 624173; 410,000 tested, 0.12% active; also: nearly all actives have a fitted effect of over 50% in size
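Activity of T. brucei pyruvate kinase was followed by Kinase-Glo Plus luminescence after the enzyme reacted 45 min at room temperature with 130 uM ADP (final) and substrate. Test compounds were added before ADP at multiple concentrations.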
Sm TGR inh: blocks Schistosoma mansoni thioredoxin glutathione reductase. Q962Y6. purified TGR, DTNB reduction, TNB absorbance 405 nm. 360,000 tested, 3% active. Potency, µM (highest dose often 114 µM), for the others: at the highest dose activity change, negative = inhibition, usual class: inhibitors; also: nearly all actives have a fitted effect of over 60% in size
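First, TGR (20 nM dispensed) and NADPH were mixed with compound. Second, a 15 min room-temperature incubation followed. Third, further NADPH and then DTNB were added to start the reaction. Finally, TNB absorbance was monitored kinetically.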
LmPK inhibitor: LmPK (Leishmania mexicana) enzyme inhibition | purified LmPK, Kinase-Glo ATP luminescence, 1 h | Q27686 | 290,000 tested, 0.37% active | Potency, µM (titrated, usually from 57.5 µM), without a hit: at the highest dose activity change, negative = inhibition, actives largely listed as inhibitors
Target sequence (Q27686 whole entry, looked up): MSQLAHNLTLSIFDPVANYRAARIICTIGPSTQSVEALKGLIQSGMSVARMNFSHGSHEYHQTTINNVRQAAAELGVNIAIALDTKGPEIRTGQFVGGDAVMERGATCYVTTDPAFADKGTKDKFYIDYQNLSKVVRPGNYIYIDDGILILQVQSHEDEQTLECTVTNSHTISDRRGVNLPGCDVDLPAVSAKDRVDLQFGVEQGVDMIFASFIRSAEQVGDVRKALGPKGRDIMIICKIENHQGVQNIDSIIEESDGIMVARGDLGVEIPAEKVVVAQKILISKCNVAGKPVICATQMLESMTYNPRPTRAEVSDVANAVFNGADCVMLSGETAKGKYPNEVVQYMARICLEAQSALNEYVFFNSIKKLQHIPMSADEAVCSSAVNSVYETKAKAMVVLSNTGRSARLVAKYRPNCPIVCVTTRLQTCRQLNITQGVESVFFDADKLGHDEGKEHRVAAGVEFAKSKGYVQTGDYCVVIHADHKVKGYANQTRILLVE
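Purified LmPK (0.1 nM) with 0.5 mM PEP and 0.1 mM ADP in imidazole buffer pH 7.2 with MgCl2/KCl, 1 h at room temperature. ATP formed was read by luciferase luminescence and normalized to no-enzyme and uninhibited controls.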
Starred values were filed as active, the others as inactive; ? = inconclusive; / = no result given; [ ] = remark or other dose. Unless noted, calls follow the shape of the dose curve; as a rule, active = well fitted curve in the direction sought with a large enough effect; inconclusive = small, poorly fitted or top-dose-only effect, or another doubt; inactive = no such curve, though single readings can be large; an effect the other way counts as inactive or inconclusive. Unless noted, % is scaled to controls: 0 for no effect and ±100 for the full control effect; potency is read from the fitted curve at half-maximal effect.

SMILES | RE007 growth inh | AMA1-RON2 inh | TbPYK inhibitor | Sm TGR inh | LmPK inhibitor
CCC(C)(C)n1nnnc1C(c1ccc(C)cc1)N1CCC(C)CC1 (centres undefined) | -22% | -23% | 9% | 0% | 1%
Nc1c(C(=O)N/N=C/c2cccnc2)oc2nc(-c3ccco3)cc(-c3ccco3)c12 | -2% | 51% | -7% | 13µM* | -3%
CC(=O)N=c1c(C#N)cc2c(=O)n3cccc(C)c3nc2n1Cc1ccco1 | 0% | -9% | -4% | 28µM* | 9%
Cc1ccccc1C(=O)Oc1cc(N)n(S(C)(=O)=O)n1 | -18% | -7% | -4% | 0% | 0%
O=C(NC(=S)Nc1ccc(N2CCCCC2)cc1)c1cccs1 | ? | ? | 7% | 40µM* | 1%
COc1ccc(NC(=O)C(=S)N2CCCC2)cc1 | 16µM* | 13% | 1% | -9% | 0%
O=C(CNC(=O)c1ccc(F)cc1)OCc1cc(=O)n2nc(C3CC3)sc2n1 | / | / | -3% | -7% | /
COc1ccc(-c2nc(S(=O)(=O)c3ccc(C)cc3)c(N3CCCC3)o2)cc1 | -1% | -9% | 31% | 2µM* | 0%
Clc1ccc(Cn2c(/C=C/c3ccco3)nc3ccccc32)cc1 | 17% | 6%[11.6 µM] | -11% | 28µM* | -11%
Cc1nn(-c2ccccc2)c(OC(=O)c2ccc(Br)cc2)c1S(=O)(=O)c1ccccc1 | / | / | -10% | ? | /
CC(C)CC(=O)Nc1ccc(C(=O)CN2CCN(c3ccc(O)cc3)CC2)cc1 | 1% | -7% | -11% | 5.6µM* | -3%
Cc1ccc(C(=O)NN2C(=O)C3C4C=CC(C4)[C@@H]3C2=O)cc1 (some centres undefined) | 5% | 6% | 3% | -17% | -1%
CCc1n[nH]c(=S)n1/N=C/c1ccc(N(C)c2ccccc2)cc1 | -2% | 81% | ? | 0% | -4%
COC(=O)C1=C(C(=O)OC)[C@@H]2N(C)c3ccc(OC)cc3[C@@]23C[C@@H](C(=O)OC)N(S(=O)(=O)c2ccc4c(c2)OCCN4C)C3=N1 | / | / | / | / | -6%[11.5 µM]
C=CCN1C(=O)/C(=c2\sc3nc(=O)c(Cc4ccc(OC)c(OC)c4)nn3c2=O)c2ccccc21 | -8% | -5% | ? | 0.63µM* | ?
COc1ccc(NC(=O)c2c(NCc3cccs3)sc3c2CCC(C)C3)c(OC)c1 (centres undefined) | / | / | ? | -8% | /
CC(C)N(C1=N/C(=C\c2ccco2)C(=O)N1c1ccccc1)C(C)C | -8% | 15% | -7% | 40µM* | 1%
CCOc1ccc(-n2c(SCC(=O)Nc3cccc(Cl)c3)nc3c(oc4ccccc43)c2=O)cc1 | / | / | 2% | -1% | /
Cc1cc(-c2cccs2)n[nH]1 | -1% | -3% | -3% | 9% | -4%
COc1ccc(Cn2c(C(=O)O)c(CNCc3ccco3)c3ccc(C)cc32)cc1 | / | / | 4% | 0% | /
CCOC(=O)N1CCC(NC(=O)CS(=O)Cc2nc(-c3ccc(OC)c(OC)c3)oc2C)CC1 (centres undefined) | -6% | 0% | -7% | ? | 2%
Cc1ccc(-c2nc3c(c(SCC(=O)Nc4cccc(C(=O)O)c4)n2)Cc2cccc(C)c2O3)cc1 | / | / | / | -10% | /
COCCN(C(=O)c1ccco1)c1nc(-c2ccc(OC)cc2)cs1 | 12% | -10% | -2% | / | /
O=C(NCCc1ccccc1)C1CCN(c2ncnc3c2nc2n3CCCCC2)CC1 | / | / | 4% | -3% | /
CN(C)c1ccc(N=Cc2ccco2)cc1 | ? | -25% | -16% | 32µM* | ?
SMILES | RE007 growth inh | AMA1-RON2 inh | TbPYK inhibitor | Sm TGR inh | LmPK inhibitor
COc1ccc(OC)c(NC(=O)CCc2c(C)nc3c(c(C)nn3C(C)(C)C)c2C)c1 | / | / | -2% | 6% | /
Cc1cccc(NC(=S)NNC(=O)c2cccc([N+](=O)[O-])c2)c1 | -20% | 44% | 0% | 0% | 1%
CSc1ccc(-c2nc3cccc(C)n3c2Nc2ccc3c(c2)OCO3)cc1 | / | / | -21% | 5% | /
COc1ccc(N(CC(=O)NCCSCc2ccco2)S(=O)(=O)c2ccccc2)cc1Cl | 7% | -5% | -9% | 18µM* | -8%
CCOC(=O)C1CCCN(C(=O)c2ccc(CS(=O)(=O)Cc3ccccc3C)o2)C1 (centres undefined) | 0% | -16% | 5% | 28µM* | 5%
CC(=O)N1CCCc2cc(S(=O)(=O)N3CCC(C(=O)NCc4ccccc4Cl)CC3)ccc21 | / | / | 2% | 3% | /
C#CCOCCOCCOCCNc1nc(N2CCN(C(=O)CCCCCCCCCCNC(=O)[C@@H](CCSC)n3cc(CCO)nn3)CC2)nc(N2CCN(C(=O)CCCCCCCCCCNC(=O)[C@H](CCCN=C(N)N)n3cc(C[C@@H](C)CC)nn3)CC2)n1 | -2% | ? | 2% | 5µM* | /
Cc1cccc(OCc2n[nH]c(=S)n2C2CCCCC2)c1 | 1% | 8% | 13µM* | -4% | 18µM*
COc1cc(C(Nc2ccccn2)c2ccc3ccc(C)nc3c2O)cc(OC)c1O (centres undefined) | 16% | -10% | 33% | 0.35µM* | 13%
NS(=O)(=O)c1cccc(NC(=O)CCSc2ccc(Cl)cc2)c1 | -3% | 4% | -6% | 18µM* | -3%
Cc1ccc(NC(=O)CN2C(=O)N/C(=C/c3cc(C)n(-c4ccc(C(=O)O)cc4)c3C)C2=O)cc1 | -6% | 6% | -1% | 45µM* | 3%
Cc1cccc(C)c1NC(=O)CN(Cc1ccc(Br)cc1)S(=O)(=O)c1ccccc1 | / | / | -4% | 2% | /
C=CCn1c(-c2ccc(Cl)cc2)c[nH]c1=S | 8% | 13% | ? | 5% | 7.9µM*
O=C(NC(=S)Nc1ccccc1Br)c1cccnc1 | 1% | 34% | 5% | 18µM* | -3%
COc1cc2c(cc1NS(=O)(=O)c1cccc(C#N)c1)n(C)c(=O)n2C | / | / | -25% | -10% | /
O=C1c2nc3cc(-c4ccco4)[nH]n3c(=O)c2CN1Cc1ccccc1 | -5% | -10% | -4% | 20µM* | 5%
COc1ccc2c(c1)CC(NC(=O)Nc1ccc(Br)c(C)c1)CO2 (centres undefined) | / | / | -1% | 8% | /
N#CSCC(=O)c1cccc2ccccc12 | ? | -2% | -15% | 32µM* | 2%
Cc1ccnc(NC(c2ccccc2F)c2ccc3cccnc3c2O)c1 (centres undefined) | / | / | 17% | 2.2µM* | /
CCOc1ccc(C(c2c(O)cc(C)n(CCOC)c2=O)N2CCN(c3ccccc3F)CC2)cc1 (centres undefined) | / | / | -11% | 10µM* | /
CC(C)CC(=O)n1nc(-c2ccco2)nc1NCc1ccc(Cl)cc1 | / | / | 1% | -1% | /
Cc1ccc(S(=O)(=O)c2ncccc2[N+](=O)[O-])cc1 | -18% | -6% | 4% | 0.35µM* | -2%
O=S(=O)(CCSc1nc2ccccc2o1)c1nc2ccccc2s1 | -10% | 4% | 1% | 0.71µM* | 6%
CCOc1cc2sc(N3CCC(C(=O)Nc4ccc(C)cc4C)CC3)nc2cc1Br | / | / | 4% | -1% | /
